Screening data as filed in PubChem.
TRPV1 ag – human TRPV1 agonism. Q8NER1. TRPV1-expressing cells, Fluo-8 calcium influx, agonist mode. activation, % at 8.33 µM. 0.19% of 320,000 active; in the data active = activation above about 80%; inconclusive = between about 30% and that limit; note: 0% is about no effect
Target sequence (Q8NER1 whole entry, looked up): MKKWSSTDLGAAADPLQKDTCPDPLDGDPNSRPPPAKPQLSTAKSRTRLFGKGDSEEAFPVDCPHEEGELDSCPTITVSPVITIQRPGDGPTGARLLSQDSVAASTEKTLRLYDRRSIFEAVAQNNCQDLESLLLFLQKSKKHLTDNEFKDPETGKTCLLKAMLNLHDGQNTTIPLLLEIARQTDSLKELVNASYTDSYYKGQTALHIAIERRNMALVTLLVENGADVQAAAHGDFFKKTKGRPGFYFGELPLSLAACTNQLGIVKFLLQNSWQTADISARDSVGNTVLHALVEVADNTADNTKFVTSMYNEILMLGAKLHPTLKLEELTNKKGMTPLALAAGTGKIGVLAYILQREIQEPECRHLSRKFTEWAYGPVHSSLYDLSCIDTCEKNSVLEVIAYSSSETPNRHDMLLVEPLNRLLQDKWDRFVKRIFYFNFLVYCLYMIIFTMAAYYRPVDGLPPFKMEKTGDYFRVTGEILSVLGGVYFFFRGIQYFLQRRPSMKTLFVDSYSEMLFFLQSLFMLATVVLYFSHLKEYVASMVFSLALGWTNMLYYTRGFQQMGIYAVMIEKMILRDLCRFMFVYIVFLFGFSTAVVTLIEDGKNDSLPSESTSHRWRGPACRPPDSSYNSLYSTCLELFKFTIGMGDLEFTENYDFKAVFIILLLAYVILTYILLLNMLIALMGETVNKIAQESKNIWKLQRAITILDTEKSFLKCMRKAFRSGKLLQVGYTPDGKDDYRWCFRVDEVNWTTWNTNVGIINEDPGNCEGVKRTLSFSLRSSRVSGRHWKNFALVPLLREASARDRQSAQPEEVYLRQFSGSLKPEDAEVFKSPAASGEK
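Cells expressing TRPV1 were dye-loaded with Fluo-8 and read kinetically: 10 s baseline, 3 min after compound (agonist portion), then 2 min after EC20 capsaicin (allosteric enhancer portion). Calcium-bound dye fluorescence at 480/520 nm.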
TRPV1 PAM – potentiators of human vanilloid receptor 1 (TRPV1); potentiation, % at 8.33 µM; 0.02% of 320,000 active; AID 540277; TRPV1-expressing cells, Fluo-8 calcium influx, capsaicin EC20 potentiation; Q8NER1; in the data active = potentiation above about 80%; inconclusive = between about 30% and that limit; note: 0% is about no effect
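Cells expressing TRPV1 were dye-loaded with Fluo-8 and read kinetically: 10 s baseline, 3 min after compound (agonist portion), then 2 min after EC20 capsaicin (allosteric enhancer portion). Calcium-bound dye fluorescence at 480/520 nm.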
IMPase Li cell – membrane-permeable IMPase blocker, potentiated with lithium; CHO-M1 cells, IP1 TR-FRET (IP-One), carbachol + lithium; Potency, µM (highest dose often 59.4 µM), for inactives: at the highest dose activity, negative = IMPase inhibition, usual class: inhibitors; 0.35% of 210,000 active; AID 1457;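 note: IP1 builds up when IMPase is blocked and the TR-FRET signal falls; potency is the fitted concentration of half-maximal effect; plate controls were basal vehicle for no effect and high inhibitor control for full effect; nearly all actives have a fitted effect of over 50% in size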
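CHO cells stably expressing M1 receptor (2000/well) were cultured 16–30 h, then exposed to compounds with a small lithium addition for 30 min at 37C. IP1 was measured by TR-FRET competition; AC50 from Hill fits.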
A-T KAP1 phos – potential ataxia-telangiectasia treatments restoring KAP-1 phosphorylation; AID 485349; F2112 A-T fibroblasts, KAP-1 phosphorylation AlphaLISA; neocarzinostatin DNA damage 30 min before lysis; 0.19% of 320,000 active; Potency, µM (top dose mostly 57.5 µM), without a hit: top-dose activation, most hits filed as activators; note: potency is the fitted concentration of half-maximal effect; % of control where 0% means no effect; nearly all actives have a fitted effect of over 45% in size
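hTERT-immortalized A-T patient fibroblasts (F2112), 500 cells/well in OPTI-MEM, 1% FBS, got compounds for 60 min, then NCS for 30 min at 37C. Lysates were then assayed for phospho-KAP-1 by AlphaLISA (anti-pKAP1 donor, anti-KAP1 acceptor beads), 6 hr at 25C.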
Starred values were filed as active, the others as inactive; ? = inconclusive; nt = no result given; [ ] = remark or other dose. In the library only some 0.55% were active in any assay of this set; here they are far more common. Unless noted, calls come from the whole dose curve; as a rule, active = well fitted curve in the direction sought with a large enough effect; inconclusive = small, poorly fitted or top-dose-only effect, or another doubt; inactive = no such curve, though single readings can be large; an effect the other way counts as inactive or inconclusive.

SMILES	TRPV1 ag	TRPV1 PAM	IMPase Li cell	A-T KAP1 phos
Nc1ccc(S(=O)(=O)NCCS(=O)(=O)O)cc1	nt	nt	3%	nt
Cc1ccc(-n2c(-c3nn(C)cc3Cl)n[nH]c2=S)cc1	0	8	-8%	-15%
C[C@H]1Cc2c(COc3ccccc3)nc3c(c2CO1)CN(C(=O)c1ccco1)CC3	nt	nt	12%	nt
O=C(NCCC1=CCCCC1)c1coc(=O)c(Br)c1	24	-16	28µM*	14%
Cn1ncc(Oc2ccc([N+](=O)[O-])cc2)c(Cl)c1=O	3	-14	nt	40µM*
CCOC(=O)c1nn(-c2ccc(F)cc2)c2nc(-c3ccccc3)c(C#N)c(=O)n12	-4	9	1%	-8%
Cc1ccc(-n2nc(C)c3c(C)c(CCC(=O)NCCCOC(C)C)c(C)nc32)cc1	?	-15	nt	0%
Cc1c(C)c(C)c(CC2(C)CSC2)c(CC2(C)CSC2)c1C	nt	nt	5%	nt
CCCC=O	nt	nt	7%	nt
Cc1cc(C(=O)Nc2ccc(Br)cn2)sc1C	83*	-5	nt	10%
COc1ccc(C2C=C(c3ccc(Br)cc3)Nc3nc(N4C(=O)CCC4=O)nn32)cc1 (centres undefined)	nt	nt	1%[38.3 µM]	22%
O=C(C1=C(O)C(=O)N(CC2CCCO2)C1c1cccnc1)c1ccco1 (centres undefined)	-3	-13	13µM*	5%
COc1ccc2c(c1)oc(=O)c1ccccc12	-2	?	nt	-11%
CC(=O)[C@@H](C)CCO[C@@]1(C)OCC[C@@H]1C	nt	nt	3%	nt
NS(=O)(=O)c1ccc(NC(=S)NC(=O)c2ccc(-c3ccccc3)cc2)cc1	-5	?	11µM*	8%
C[N+]1(C)CCO[C@](O)(c2ccccc2)C1	nt	nt	4%	nt
CN(C)CCCN1C(=O)C(O)=C(C(=O)c2cc3ccccc3o2)C1c1ccccc1 (centres undefined)	1	0	10µM*	-6%
O=C(NCc1cccnc1)C1CCC(c2ccc(Cl)cc2)CC1 (centres undefined)	115*	-14	nt	0%
COc1ccc(-n2c(=O)c3ccccc3n(CC(=O)c3ccccc3)c2=O)cc1OC	2	4	-10%	5%
O=C(O)c1ccc(-c2nc3ccccc3s2)o1	1	1	nt	4.5µM*
O=C(Nc1cccc([N+](=O)[O-])c1)c1ccncc1	-5	-21	7%	0%
CCN(CCNC(=O)c1ccc(C#N)cc1)c1cccc(C)c1	91*	-5	nt	0%
Cc1ccc(Nc2ccc(C(N)=O)cc2[N+](=O)[O-])cc1C	-10	11	-12%	25µM*
CCCCCCc1cc2cc(S(=O)(=O)c3ccc(Cl)cc3)c(=O)oc2cc1O	?	5	8%	?
COC(=O)Cn1c(=NC(=O)c2nc3ccccc3s2)sc2cc(S(C)(=O)=O)ccc21	-4	0	6.3µM*	0%
SMILES	TRPV1 ag	TRPV1 PAM	IMPase Li cell	A-T KAP1 phos
NNc1nc(Nc2ccccc2)nc(Nc2ccccc2)n1	?	-13	16%	-9%
Cc1cc(C)cc([N+](=O)[O-])c1	nt	nt	3%	nt
COc1cc(-n2c(=O)c3ccccc3n(CC(=O)c3ccc(Br)cc3)c2=O)cc(OC)c1OC	4	-1	22µM*	-1%
CCN(CC)C(=O)CSc1nc(N)c(C#N)c(-c2cccs2)c1C#N	7	-2	-30%	4%
CC(=O)OC1C(N2CCCCC2)c2c(ccc(/C=C/C(=O)N3CCCCC3)c2O)OC1(C)C (centres undefined)	81*	-18	28%	1%
O=C1c2cccc([N+](=O)[O-])c2C(=O)N1c1ncn[nH]1	nt	nt	-4%	nt
CCNc1ncc2nc(-c3ccc(Cl)cc3)c(=O)n(C3CC3)c2n1	nt	nt	5µM*	nt
COc1ccc(Nc2nc(N3CCOCC3)nc(N3CCOCC3)n2)cc1	2	-1	nt	-3%
CC(=O)c1c(C)nc2ccc(Br)cc2c1C(=O)O	-2	6	1µM*	6%
CCOC(=O)c1c(-c2ccc(Cl)cc2)cn2ccccc12	-2	0	28µM*	18%
O=C(O)CCCc1ccc2ccccc2c1	nt	nt	1%	nt
N=c1n(CC(=O)c2ccc(Br)cc2)c2ccccc2n1Cc1ccccc1	2	0	nt	22µM*
c1ccc2c(N3CCCCC3)nc(N3CCCC3)nc2c1	0	12	21%[38.3 µM]	22%
O=C(Nc1ccc(Br)cn1)c1ccc(Cl)s1	99*	12	nt	0%
COc1ccc(NCc2cc(=O)oc3cc(NC(C)=O)ccc23)cc1	-1	22	nt	2.5µM*
CC(=O)OCCn1c2nc(=O)[nH]c(=O)c-2nc2cc(C)c(C)cc21	122*	-21	nt	-4%
Cc1ccc(N2CCN(C(=O)N3CCCC3)CC2)cc1C	94*	-22	13%[38.3 µM]	nt
Fc1cccc(CNc2ncnc3ccc(-c4ccccc4Cl)cc23)c1	nt	nt	nt	-8%
CCCn1nc(NC(=O)c2ccco2)c2cc3cc(C)ccc3nc21	?	-15	nt	22µM*
Cc1cc(Sc2nnc(/N=C/N(C)C)s2)c2ccccc2n1	nt	nt	nt	27%
C=CCNC(=O)C1=NN(c2c(F)c(F)cc(F)c2F)C(=O)CC1	-6	?	nt	7.1µM*
Cc1ccc2[nH]c3c(=S)nc[nH]c3c2c1	-2	5	13µM*	6%
O=C1c2ccccc2-c2ccc(N=[N+]([O-])c3ccc4c(c3)C(=O)c3ccccc3-4)cc21	nt	nt	-7%	nt
C[C@H]1Cc2c(COc3ccccc3)nc3c(c2CO1)CN(S(=O)(=O)c1ccc(Cl)c2nonc12)CC3	nt	nt	5%	nt
CCCCc1nc2c(c3c1C[C@H](C)OC3)CN(C(=O)N[C@H](C(=O)OC)C(C)C)CC2	nt	nt	-10%	nt
SMILES	TRPV1 ag	TRPV1 PAM	IMPase Li cell	A-T KAP1 phos
O=c1oc2cc(O)c(Cl)cc2c2ccccc12	0	-26	7.1µM*	8%
COc1cc(CN2CCCCC2)cc2cc(C(=O)O)c(=O)oc12	nt	nt	-12%	nt
NCC1OC(OC2C(N)CC(N)[C@@H](O)[C@@H]2OC2O[C@H](CO)[C@@H](O[C@@H]3OC(CN)C(O)C(O)C3N)C2O)C(N)C(O)C1O (some centres undefined)	nt	nt	7%	nt
CCCCOc1ccc(C(=O)Nc2ccncc2)cc1	93*	-7	9%[38.3 µM]	-9%
COc1ccccc1[C@H]1C(c2ccc(F)cc2)=NN(c2ccccc2)[C@@H]1CO	nt	nt	?	19%
Cc1ccc(-c2nn(CC(=O)Nc3ccc4c(c3)nc3n4CCOC3)c(=O)c3ccccc23)cc1	2	-14	10µM*	14%
Cc1ccc(C2CCN(C(=O)Nc3ccc(F)cc3)C2)cc1 (centres undefined)	83*	1	4%	1%
Cc1ccc2c(c1)C(=O)CC(O)(C(F)(F)F)O2 (centres undefined)	-1	2	nt	3.5µM*
CCc1c(C)nc(N2CCN(c3cccc(OC)c3)CC2)[nH]c1=O	4	-8	nt	0%
OCc1cn(-c2ccccc2)nc1-c1ccc(-c2nn(-c3ccccc3)cc2CO)cc1	8	15	28µM*	7%
Nc1nccc(-c2cccs2)n1	-2	14	-12%	-1%
CCc1nnc(NC(=O)CSc2nnc(-c3ccccc3NC(=O)c3ccccc3)o2)s1	2	23	?	-2%
CC(C)(C)S(=O)(=O)c1cnc2c(S(=O)(=O)c3ccccc3)cnn2c1N	-1	2	8%	7%
